Data as given in PMC4336329 (PLoS ONE, 2015).
Hit rate of the full screen: of about 310,000 compounds, about 14,000 (4.5%) showed an effect of 50% or more. Effects have a minus sign here. Shown is part of a subset that was picked to be rich in strong results.

Each compound was assayed against human ether-à-go-go-related gene (hERG) potassium channel (human, UniProt Q12809) (assay: primary screen, population patch clamp on CHO cells stably expressing hERG; higher = less effect of the substance).
Chain of human ether-à-go-go-related gene (hERG) potassium channel (Q12809 whole entry, looked up): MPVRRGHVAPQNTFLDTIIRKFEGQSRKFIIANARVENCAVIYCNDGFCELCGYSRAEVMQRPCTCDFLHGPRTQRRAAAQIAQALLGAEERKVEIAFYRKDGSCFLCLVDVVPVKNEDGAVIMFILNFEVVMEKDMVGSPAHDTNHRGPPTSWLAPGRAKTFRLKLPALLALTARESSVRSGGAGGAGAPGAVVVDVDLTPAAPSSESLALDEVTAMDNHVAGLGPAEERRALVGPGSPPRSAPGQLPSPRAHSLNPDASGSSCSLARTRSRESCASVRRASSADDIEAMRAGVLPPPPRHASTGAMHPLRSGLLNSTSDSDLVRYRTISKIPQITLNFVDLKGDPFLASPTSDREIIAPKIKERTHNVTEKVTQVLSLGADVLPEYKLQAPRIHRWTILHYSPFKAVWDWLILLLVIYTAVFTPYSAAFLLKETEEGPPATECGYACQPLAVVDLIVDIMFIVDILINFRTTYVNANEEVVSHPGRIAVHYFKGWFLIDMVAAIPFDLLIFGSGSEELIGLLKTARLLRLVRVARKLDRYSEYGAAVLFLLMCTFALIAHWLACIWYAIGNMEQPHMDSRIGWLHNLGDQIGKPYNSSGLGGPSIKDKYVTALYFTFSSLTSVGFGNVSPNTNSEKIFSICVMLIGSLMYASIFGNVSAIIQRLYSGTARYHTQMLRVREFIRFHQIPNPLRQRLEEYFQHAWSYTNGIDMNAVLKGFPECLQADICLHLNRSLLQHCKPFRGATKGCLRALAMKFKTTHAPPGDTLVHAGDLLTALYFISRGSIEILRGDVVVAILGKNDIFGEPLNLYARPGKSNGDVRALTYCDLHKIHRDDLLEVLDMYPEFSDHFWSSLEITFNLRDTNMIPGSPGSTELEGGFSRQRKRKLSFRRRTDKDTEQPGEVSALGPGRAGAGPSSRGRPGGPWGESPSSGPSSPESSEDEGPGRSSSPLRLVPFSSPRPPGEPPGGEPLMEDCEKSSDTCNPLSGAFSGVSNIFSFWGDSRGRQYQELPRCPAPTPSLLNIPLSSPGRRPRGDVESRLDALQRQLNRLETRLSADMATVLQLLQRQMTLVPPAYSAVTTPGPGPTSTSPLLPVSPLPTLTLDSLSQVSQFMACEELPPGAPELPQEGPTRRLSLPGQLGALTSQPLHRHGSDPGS
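Also: peak tail current of the secondary pulse compared with the same well before compound.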

Compound | hERG current change (%, negative = inhibition) at 10uM [%]
COc1ccc(-c2nnc(OCc3ccccc3)c3ccccc23)cc1 | 1.82
O=C(Nc1ccccc1F)Nc1ccc([N+](=O)[O-])cc1Cl | 18.4
CCc1cc(=O)oc2cc(OC(C)C(=O)NCCCn3ccnc3)ccc12 (stereo not shown) | 9.41
CCn1c(SCC(=O)c2ccc3ccccc3c2)nnc1-c1cccs1 | -8.29
O=C(NCCS(=O)(=O)N1CCN(c2ccccc2)CC1)C1CC(=O)N(c2ccc(F)cc2)C1 (stereo not shown) | -1.02
O=S(=O)(c1ccc(Br)c2ccccc12)N1CCOCC1 | -11.8
CN(C)CCNC(=O)NC(=O)c1ccc(Cl)cc1 | -14.7
CCc1ccc(CN2CCCC(CNS(=O)(=O)c3ccc(OC)cc3)C2)cc1 (stereo not shown) | -69.8
COc1ccc(Cn2nnnc2C(c2ccc3ncccc3c2)N2CCN(C3CCCCC3)CC2)cc1 (stereo not shown) | -82.8
Cc1cc(O)c(N)c(C)c1Cl.Cl | -4.7
Cc1ccc(S(=O)(=O)CCc2nc3ccccc3[nH]2)cc1 | -17.6
CCOc1ccccc1NC(=O)N1CCC(c2nc3ccccc3[nH]2)CC1 | -23.6
CCN(CC)CCNCC(=O)Nc1ccc(Cl)cc1C(=O)c1ccccc1.O=C(O)C(=O)O | -75.2
O=C(CSCc1ccc(Cl)cc1)N1CCN(Cc2ccc3c(c2)OCO3)CC1 | -48.2
CCOC(=O)C1(O)CC(C)=NN1C(=O)c1cccc(Br)c1 (stereo not shown) | 25.9
O=C(/C(C=Nc1cccc(C(F)(F)F)c1)=C(/O)c1ccco1)C(F)(F)F | -29.8
COc1ccc2c(c1)C(c1ccc(N3CCOCC3)cc1)=NNC(c1cccnc1)=N2 | -5.34
CN(CC1COCCO1)C(=O)c1cc(COc2c(F)cccc2F)on1 (stereo not shown) | 6.62
Cc1ccc(C(=O)N2CCN(c3ccccn3)CC2)cc1Cl | -3.65
COc1ccc(C(=O)Nc2ccc3c(c2)nc(CN2CCN(C(C)=O)CC2)n3C)cc1 | -0.777

Compound | hERG current change (%, negative = inhibition) at 10uM [%]
O=C(CSc1nnc(CNC(=O)c2cccs2)o1)Nc1ccc(Cl)cc1 | -4.26
Cc1c(NC(=S)/C=C2\N(C)c3ccccc3C2(C)C)c(=O)n(-c2ccccc2)n1C | 0.171
O=C(/C=C/c1ccco1)Nc1sc2c(c1C(=O)O)CCC2 | -2.95
CC(C)(C)NCc1cc(Cl)ccc1OCc1ccccc1F.Cl | -43.3
Cc1cccc(C(=O)N2CCN=C2SCc2ccc([N+](=O)[O-])cc2)c1 | -51.9
COC(=O)c1ccccc1C(=O)N1CCCC(C(=O)c2ccc(OC)c(OC)c2)C1 (stereo not shown) | 4.47
O=C(NCC(c1cccs1)N1CCOCC1)c1ccc(Cl)c([N+](=O)[O-])c1 (stereo not shown) | -31.9
CCCCCCCN=CC1=C(O)CC(c2ccccc2)CC1=O (stereo not shown) | -6.52
Cc1nnc(SCC(=O)NC2CCCCCC2)n1C | 23.4
COc1cc(Br)c(-c2sc(Nc3ccccc3)n[n+]2-c2ccc(F)cc2)cc1OC.[Cl-] | -37.1
CCN(CC)CCn1c2c(c(SCC(=O)Nc3cccc4ccccc34)nc1=O)CCC2 | -62.7
Cn1c(=O)c2c(nc(OCc3cccnc3)n2Cc2c(F)cccc2Cl)n(C)c1=O | 1.03
Cc1nn(Cc2ccccc2)c(Cl)c1C(=O)OCC(=O)NC(=O)NC12CC3CC(CC(C3)C1)C2 | 11.5
CCOc1ccc(/C=C2/C(=O)NC(=O)N(CCc3ccc(F)cc3)C2=O)cc1 | 8.76
COc1ccc(Cl)cc1C(=O)N1CCN=C1SC | 21.3
CN1CCN(Cc2nc3ccccc3n2C)CC1 | -0.083
COc1ccc2nc(NC(=O)C3CC(=O)N(c4ccccc4)C3)sc2c1 (stereo not shown) | -51.7
COc1ccc(NC(=O)c2ccc(Cl)nc2)cc1S(=O)(=O)N1CCCCC1 | -59
Nn1c(SCC(=O)Nc2ccc(F)cc2)nnc1-c1ccccn1 | -53.6
CC(NCc1ccc(OCC(N)=O)cc1)C12CC3CC(CC(C3)C1)C2.Cl (stereo not shown) | -11.2

Compound | hERG current change (%, negative = inhibition) at 10uM [%]
CCN1C(=O)C(CC(=O)Nc2ccc(OC)cc2)N(CCc2ccccc2)C1=S (stereo not shown) | -1.28
COc1ccc(C(CNC(=O)COc2ccc([N+](=O)[O-])cc2)N2CCCCC2)cc1 (stereo not shown) | -69.9
CNC(=O)c1cc(S(=O)(=O)Nc2ccc3c(c2)OCO3)ccc1C | 4.42
Cc1cccc(C(=O)NNS(=O)(=O)c2ccc(F)cc2)c1 | 8.24
O=C(Nc1ccc2c(c1)CCC2)Nc1ccc(F)cc1F | 15.5
CC1=CC(=C(C#N)c2nc3ccccc3s2)C=C(C)N1c1ccc(F)cc1F | 13.3
CCOC(=O)CN1CCC(c2ccccc2)CC1 | -2.19
CC(=O)c1cccc(NC(=O)c2ccc(NC(=O)CC3SC(N4CCCCC4)=NC3=O)cc2)c1 (stereo not shown) | 10.3
Cc1ccc(-n2c(O)c(C=N)c(=O)n(-c3ccc(C)cc3)c2=O)cc1 | -8.85
O=[N+]([O-])c1ccc(C[n+]2cc(-c3ccccc3)n3c2CCCCC3)cc1.[Br-] | -35.3
Cc1ccc(CNS(=O)(=O)c2c(N)n(C)c(=O)n(C)c2=O)cc1 | 8.77
O=C1C(NS(=O)(=O)c2ccc(Br)cc2)=C(N2CCCCC2)C(=O)c2ccccc21 | -33.1
CCn1cc(C(=O)NCCCN2CCCC2)c(=O)c2cc(S(=O)(=O)N3CCc4ccccc4C3)ccc21 | -8.75
CCN(CC)S(=O)(=O)c1ccc(Oc2ccccc2)cc1 | -20.7
O=C(c1ccc2c(c1)OCCO2)N1CCN(c2ncc(C(F)(F)F)cc2Cl)CC1 | -41.3
CC(NC(=O)CCc1nc2cc(S(=O)(=O)N3CCOCC3)ccc2n1C)c1ccc(S(N)(=O)=O)cc1 (stereo not shown) | -57.9
CC(=O)N1CCN(c2ccccc2NC(=O)c2cccc3c(Cl)cccc23)CC1 | -19.2
COc1cc(C(=S)N2CCC(Cc3ccccc3)CC2)ccc1OCC(N)=O | -46.8
